MCF10A rereplic: DNA re-replication induction in MCF 10a cells. MCF 10A DNA re-replication, Hoechst nuclear intensity, 48 h. actives 2.9% (n = 350,000). Potency, µM (highest dose often 46.1 µM), inactives show at the highest dose activity, positive = re-replication, actives largely listed as activators. AID 624296; further: % of control where 0% means no effect; nearly all actives have a fitted effect of over 50% in size
KB-3-1 cytotox: kills parental KB-3-1 adenocarcinoma cells | KB-3-1 viability, CellTiter-Glo ATP luminescence, 72 h | Potency, µM (doses to about 46.1 µM), hits mostly cytotoxic | actives 1.4% (n = 400,000) | AID 1347075; further: on the % scale 0 is the no-effect control and ±100 the full control effect; nearly all actives have a fitted effect of over 60% in size
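Cells are dispensed, compounds pinned in, plates held at 37 °C for 72 h, then CellTiter-Glo is added and luminescence read after 10 minutes. Cell line: parental KB-3-1 in phenol-red-free DMEM, 10% FBS.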
SW480 rereplic: inducers of DNA re-replication in SW480 colon cancer cells; actives 1.8% (n = 340,000); Potency, µM (series often up to 46.1 µM), without a hit: at the highest dose re-replication activation, usual class: activators; SW480 DNA re-replication, Hoechst DNA content imaging, 48 h; AID 624297; further: % of control where 0% means no effect; nearly all actives have a fitted effect of over 55% in size
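DNA re-replication was detected as more nuclei of elevated Hoechst intensity after 48 hr exposure to compound (23 nL pinned per well of 250 cells).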
KB-V1 cytotox: kills drug-selected multidrug resistant KB-V1 cells; actives 3.4% (n = 400,000); Potency, µM (titrated, usually from 46.1 µM), actives largely listed as cytotoxic; KB-V1 MDR cells viability, CellTiter-Glo, 72 h; further: on the % scale 0 is the no-effect control and ±100 the full control effect; nearly all actives have a fitted effect of over 60% in size
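Cells of the MDR subline KB-V1 are plated, dosed with compound at multiple concentrations, and incubated 72 h at 37 degrees C; CellTiter-Glo is then added and luminescence read after 10 min.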
ELG1 DNA repair: ELG1-dependent DNA repair inhibition | HEK293T ELG1-luciferase reporter, luminescence, 16 h; DNA damage induced by 5-fluorouridine | Potency, µM (series often up to 46.1 µM), for inactives: at the top dose activity change, negative = inhibition, hits mostly inhibitors | actives 2.3% (n = 330,000); further: on the % scale 0 is the no-effect control and ±100 the full control effect; nearly all actives have a fitted effect of over 55% in size
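In this reporter screen, reduction of luminescence relative to DMSO vehicle indicated activity. Compounds and 5-fluorouridine were added together to 2,000 cells per well, incubated for 16 hr at 37 °C, then developed with ONE-Glo.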
* marks the source's active call; other numbers are inactive results. Hits are enriched below; roughly 8.1% of the tested compounds scored in any of these assays. The call rests on the fitted dose curve; in most records, active means well fitted curve in the direction sought with a large enough effect; inconclusive means small, poorly fitted or top-dose-only effect, or another doubt; inactive means no such curve, though single readings can be large; an effect the other way counts as inactive or inconclusive. Potency means the concentration at half of the fitted maximal effect.

What do the screens show for `CN1CCN(C(=O)CCN2C(=O)c3ccccc3S2(=O)=O)CC1`?
MCF10A rereplic: -5.9%; KB-3-1 cytotox: inactive; SW480 rereplic: 3.8%; KB-V1 cytotox: inactive; ELG1 DNA repair: 14.9%

How did CN(C)CC/C=C1\c2cc(F)ccc2CSc2ccccc21 do in these assays?
MCF10A rereplic: 9.3%; KB-3-1 cytotox: inactive; SW480 rereplic: 14.2%; KB-V1 cytotox: 20.6µM*; ELG1 DNA repair: 1.8%

What do the screens show for `CS(=O)(=O)c1sc(C(=O)NC(=O)Nc2cccc(C(F)(F)F)c2)c2c1C=CCC2`?
MCF10A rereplic: 12.4%; KB-3-1 cytotox: inactive; SW480 rereplic: 0.4%; KB-V1 cytotox: inactive; ELG1 DNA repair: -3.9%

What do the screens show for `Cc1cccc(C(=O)NCCNC(=O)c2cnccn2)c1`?
MCF10A rereplic: -1.7%; KB-3-1 cytotox: inactive; SW480 rereplic: -0.2%; KB-V1 cytotox: inactive; ELG1 DNA repair: 7.4%

What do the screens show for `O=C(CCCC(=O)NC1CCCCC1)Nc1ccc([N+](=O)[O-])cc1`?
MCF10A rereplic: 9.3%; KB-3-1 cytotox: inactive; SW480 rereplic: 2.9%; KB-V1 cytotox: inactive; ELG1 DNA repair: inconclusive

Results for CCCn1c(SCC(=O)NC2CCCC2)nnc1C(C)C ?
MCF10A rereplic: -0.5%; KB-3-1 cytotox: inactive; SW480 rereplic: 18.4µM*; KB-V1 cytotox: inactive; ELG1 DNA repair: inconclusive

How did CCN(C(=O)COc1nc(C)cc(C)c1C#N)c1ccccc1 do in these assays?
MCF10A rereplic: inconclusive; KB-3-1 cytotox: inactive; SW480 rereplic: 1.6%; KB-V1 cytotox: inconclusive; ELG1 DNA repair: -3.3%

How did Cc1ccc(CN(CC(=O)NCc2ccc3c(c2)OCO3)C(=O)c2csnn2)cc1 do in these assays?
MCF10A rereplic: inconclusive; KB-3-1 cytotox: inactive; SW480 rereplic: 13.1%; KB-V1 cytotox: inactive; ELG1 DNA repair: -8.7%

What do the screens show for `Cc1cc(C)c2c3c(sc2n1)C(=O)N(c1ccccc1C)CC(=O)N3`?
MCF10A rereplic: 23.9%; KB-3-1 cytotox: inactive; SW480 rereplic: -45.9%; KB-V1 cytotox: inactive; ELG1 DNA repair: inconclusive

How did Cc1ccc(N=Nc2ccc(O)c3ncccc23)cc1C do in these assays?
MCF10A rereplic: 7.7%; KB-3-1 cytotox: inconclusive; SW480 rereplic: inconclusive; KB-V1 cytotox: inactive; ELG1 DNA repair: inconclusive

What do the screens show for `COC(=O)c1ccc(OCC(=O)c2ccc(O)cc2O)cc1`?
MCF10A rereplic: 0.7%; KB-3-1 cytotox: inconclusive; SW480 rereplic: -5.3%; KB-V1 cytotox: 23.1µM*; ELG1 DNA repair: inconclusive

Results for CCn1c(O)c(C2=c3ccccc3=NC2=O)c2cc(Br)ccc21 ?
MCF10A rereplic: 16.4µM*; KB-3-1 cytotox: inactive; SW480 rereplic: inconclusive; KB-V1 cytotox: inactive; ELG1 DNA repair: inconclusive

How did CCN(C(=O)c1cc2c(=O)n3cccc(C)c3nc2n1CCCOC)C1CCCCC1 do in these assays?
MCF10A rereplic: 18.4µM*; KB-3-1 cytotox: inactive; SW480 rereplic: 29.1µM*; KB-V1 cytotox: inconclusive; ELG1 DNA repair: 23.1µM*

How did NC(=O)c1sc(-c2ccsc2)cc1NS(=O)(=O)c1ccc(C(F)(F)F)cc1 do in these assays?
MCF10A rereplic: inconclusive; KB-3-1 cytotox: inactive; SW480 rereplic: 0.7%; KB-V1 cytotox: inconclusive; ELG1 DNA repair: 18.3µM*

What do the screens show for `Cc1ccc(O)c(NC(=O)c2cc(-c3ccccc3Cl)on2)c1`?
MCF10A rereplic: inconclusive; KB-3-1 cytotox: inactive; SW480 rereplic: 2.7%; KB-V1 cytotox: inactive; ELG1 DNA repair: inconclusive

How did COc1ccc(CN2CCN(S(=O)(=O)c3ccc(F)cc3)CC2)c(OC)c1OC do in these assays?
MCF10A rereplic: inconclusive; KB-3-1 cytotox: inactive; SW480 rereplic: -2.0%; KB-V1 cytotox: inconclusive; ELG1 DNA repair: inconclusive

How did O=c1[nH]c(CSc2ncccn2)nc2c1cnn2-c1ccccc1 do in these assays?
MCF10A rereplic: 4.7%; KB-3-1 cytotox: inactive; SW480 rereplic: -0.4%; KB-V1 cytotox: inconclusive; ELG1 DNA repair: -21.9%

How did Nc1[nH]n(-c2ccccc2)c(=O)c1N=Nc1ccc2c(c1)OCO2 do in these assays?
MCF10A rereplic: 26.0%; KB-3-1 cytotox: inconclusive; SW480 rereplic: 1.5%; KB-V1 cytotox: inactive; ELG1 DNA repair: inconclusive

How did COC(=O)c1c(NC(NC(=O)c2ccccc2)(C(F)(F)F)C(F)(F)F)sc2c1CCN(C)C2 do in these assays?
MCF10A rereplic: inconclusive; KB-3-1 cytotox: inactive; SW480 rereplic: 0.517µM*; KB-V1 cytotox: inactive; ELG1 DNA repair: -21.6%

What do the screens show for `O=C(CN(Cc1ccc(F)cc1)C(=O)CNS(=O)(=O)c1ccccc1)NCC1CCCO1` (stereo unspecified)?
MCF10A rereplic: 0.5%; KB-3-1 cytotox: inactive; SW480 rereplic: -4.6%; KB-V1 cytotox: inactive; ELG1 DNA repair: inconclusive

How did CN(C)CCCn1c(N)c(S(=O)(=O)c2ccccc2)c2nc3ccccc3nc21 do in these assays?
MCF10A rereplic: 23.1µM*; KB-3-1 cytotox: inactive; SW480 rereplic: inconclusive; KB-V1 cytotox: inactive; ELG1 DNA repair: 8.0%

How did COCCCNc1oc(-c2cccs2)nc1S(=O)(=O)c1ccc(C)cc1 do in these assays?
MCF10A rereplic: -5.7%; KB-3-1 cytotox: inactive; SW480 rereplic: -1.5%; KB-V1 cytotox: 14.6µM*; ELG1 DNA repair: inconclusive

What do the screens show for `O=C(c1cc(C2CC2)nn1-c1ccccc1)N1CCN(c2ncc(C(F)(F)F)cc2Cl)CC1`?
MCF10A rereplic: 13µM*; KB-3-1 cytotox: inactive; SW480 rereplic: -2.5%; KB-V1 cytotox: 16.4µM*; ELG1 DNA repair: 6.0%

Results for Cc1cccc(N2CCN(C(=O)c3ccc4nccnc4c3)CC2C)c1 (stereo unspecified) ?
MCF10A rereplic: 6.3%; KB-3-1 cytotox: inactive; SW480 rereplic: -0.8%; KB-V1 cytotox: inactive; ELG1 DNA repair: -1.7%

Results for COc1ccc(C2(OC)Oc3cc(OC)ccc3C(=O)C2(O)OC)cc1 (stereo unspecified) ?
MCF10A rereplic: inconclusive; KB-3-1 cytotox: inconclusive; SW480 rereplic: 16.6%; KB-V1 cytotox: 2.91µM*

How did COC(=O)c1nc2nc(-c3cccs3)cc(C(F)(F)F)n2n1 do in these assays?
MCF10A rereplic: -9.7%; KB-3-1 cytotox: inactive; SW480 rereplic: 0.517µM*; KB-V1 cytotox: inactive; ELG1 DNA repair: -10.0%

How did O=C(NCCCN1CCOCC1)c1ccc2ccccc2c1 do in these assays?
MCF10A rereplic: 3.2%; KB-3-1 cytotox: inactive; SW480 rereplic: -7.4%; KB-V1 cytotox: inactive; ELG1 DNA repair: inconclusive

How did CCc1nc(Cl)c(C#N)c2c1CSC(C)(C)C2 do in these assays?
MCF10A rereplic: 0.1%; KB-3-1 cytotox: inactive; SW480 rereplic: inconclusive; KB-V1 cytotox: inactive; ELG1 DNA repair: -1.5%

Results for C/C(=N\Nc1ccc(C(F)(F)F)cn1)c1ccc(S(=O)(=O)NCc2ccco2)cc1 ?
MCF10A rereplic: inconclusive; KB-3-1 cytotox: inactive; SW480 rereplic: -0.2%; KB-V1 cytotox: inactive; ELG1 DNA repair: -6.1%

Bioassay records from PubChem BioAssay.
